Assay outcomes as filed in PubChem BioAssay.
Rows were chosen to be rich in hits. Some 11% of all compounds tested hit in one or more screens of this group.
USP30 inh: blocks human USP30 ubiquitin-rhodamine cleavage. Q70CQ3. purified USP30, Ub-rhodamine cleavage fluorescence. inhibition, % at 25 µM. actives 5.3% (n = 47,000). AID 1645860
USP17 block: inhibitors of human USP17 deubiquitinase | purified USP17, Ub-rhodamine cleavage fluorescence, 3 h | AID 1645855 | actives 6.5% (n = 47,000) | inhibition, % at 50 µM
USP28 block: blocks human USP28 ubiquitin-rhodamine cleavage; Q96RU2; purified USP28, Ub-rhodamine cleavage fluorescence, 30 min; inhibition, % at 25 µM; actives 3% (n = 47,000); AID 1645857
Target sequence (Q96RU2 whole entry, looked up): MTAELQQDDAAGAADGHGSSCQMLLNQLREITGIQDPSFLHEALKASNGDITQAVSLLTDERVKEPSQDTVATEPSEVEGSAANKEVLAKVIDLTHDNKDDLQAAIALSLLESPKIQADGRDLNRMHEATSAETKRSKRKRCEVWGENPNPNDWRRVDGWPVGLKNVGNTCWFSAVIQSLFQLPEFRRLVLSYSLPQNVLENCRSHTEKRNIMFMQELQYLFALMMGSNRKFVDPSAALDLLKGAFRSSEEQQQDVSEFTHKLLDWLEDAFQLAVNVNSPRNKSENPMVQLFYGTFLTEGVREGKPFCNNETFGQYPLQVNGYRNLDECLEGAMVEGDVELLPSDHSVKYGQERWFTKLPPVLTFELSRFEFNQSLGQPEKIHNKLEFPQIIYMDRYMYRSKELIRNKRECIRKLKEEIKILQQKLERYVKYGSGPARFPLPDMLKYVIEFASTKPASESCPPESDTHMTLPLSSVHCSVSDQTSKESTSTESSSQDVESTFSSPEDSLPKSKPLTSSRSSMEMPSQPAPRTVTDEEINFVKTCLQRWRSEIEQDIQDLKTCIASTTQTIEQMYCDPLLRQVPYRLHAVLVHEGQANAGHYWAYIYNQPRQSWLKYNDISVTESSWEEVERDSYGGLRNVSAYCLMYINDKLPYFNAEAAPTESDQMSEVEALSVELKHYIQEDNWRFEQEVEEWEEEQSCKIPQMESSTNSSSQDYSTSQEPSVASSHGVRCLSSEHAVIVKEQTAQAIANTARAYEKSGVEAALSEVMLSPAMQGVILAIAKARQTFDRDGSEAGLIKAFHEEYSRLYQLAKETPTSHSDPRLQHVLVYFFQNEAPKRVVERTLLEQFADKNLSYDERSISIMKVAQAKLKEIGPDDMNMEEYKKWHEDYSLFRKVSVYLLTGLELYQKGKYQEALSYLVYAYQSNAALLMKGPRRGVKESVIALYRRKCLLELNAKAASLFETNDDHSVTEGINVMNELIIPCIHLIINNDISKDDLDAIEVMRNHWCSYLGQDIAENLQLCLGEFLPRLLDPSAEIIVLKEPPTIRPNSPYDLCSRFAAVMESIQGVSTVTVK
* marks the source's active call; other numbers are inactive results; i = inactive; . = no result given. No stated cut-off is given here; in the data, active means inhibition above about 30%; inactive means the rest.

SMILES	USP30 inh	USP17 block	USP28 block
Cn1c(=O)c2cc(C(=O)Nc3ccc(F)cc3)cnc2n(C)c1=O	5	53*	1
CCNC(=O)OC1CN(C(=O)NCC)CCC(=O)N(C)c2ccccc21 (stereo not drawn)	19	5	4
O=C(COc1ccc2ccc(=O)oc2c1)c1ccc2c(c1)OCCO2	-179	43*	-20
O=C1COc2ccc(C(=O)COC(=O)CCc3nc4ccccc4s3)cc2N1	30*	48*	32*
CS(=O)(=O)N(CC(=O)Nc1ccc(CC#N)cc1)c1ccc2c(c1)OCO2	3	-1	-4
COc1ccc(CC(NC(C)=O)C(=O)NC2CCN(c3c(Cc4ccccc4)c(C)nc4ncnn34)CC2)cc1OC (stereo not drawn)	71*	47*	16
CC1(C)O[C@@H](C2CCN(Cc3ccccn3)CC2)C2CC1C[C@H](O)[C@@]2(C)O (stereo partly drawn)	-86	-22	-16
O=S(=O)(Nc1ccccc1Oc1ccccc1)c1ccccc1C(F)(F)F	31*	27	17
O=C(Nc1ncc2c(n1)-c1ccccc1CC2)C1CC1	8	56*	-15
CCOc1ccc(S(=O)(=O)n2ccc(C)n2)c2ccccc12	.	12	.
CC(=O)N[C@@H](CSC1=C2NC(=O)\C(C)=C/C=C\C=C\[C@@H](C)[C@@H](O)CC(=O)/C(C)=C/C[C@H](O)/C=C/[C@H](C)[C@@H](O)[C@H](C)/C=C(\C)C(=O)c3c(O)c(C)cc(c3C1=O)C2=O)C(=O)O	-401	-56	-58
O=C(NCCN1CCN(C(=O)c2c(F)cccc2F)CC1)C(=O)Nc1ccc(F)cc1	8	-1	0
Cc1c(C(=O)N2CCCCC2)nnn1-c1cccc2c1CCN(CC1CC1)C2	-115	-25	-28
O=C(C1CCC1)N1CCc2cc(S(=O)(=O)N3CCOCC3)ccc21	7	4	25
CCOc1ccccc1C(=O)NCCS(=O)(=O)N1CCN(c2ccccc2)CC1	5	-3	-1
COc1ccc(-c2cn3c(-c4ccccc4)c(-c4ccccc4)nc3n2CCc2ccccc2)cc1	-13	27	-2
Cc1ccc(S(=O)(=O)N[C@H](C(=O)N2CCC(C(=O)N[C@@H](Cc3ccccc3)C(=O)O)CC2)C(C)C)cc1	32*	17	9
COCCC(=O)Nc1ccc2c(c1)Sc1ncccc1C(=O)N2C	-97	-23	-28
O=C(CCn1c(=O)[nH]c2ccccc2c1=O)N1CCN(c2ccc([N+](=O)[O-])cc2)CC1	-1	17	0
COc1ccc(-c2cn(-c3ccc(SC(F)F)cc3)c3[n+]2CCC3)cc1OC	30*	9	14
O=C(/C=C/c1c(F)cccc1Cl)NCCN1CCOCC1	-20	-11	2
Cn1nccc1CN1CCc2nc(-c3ccccn3)[nH]c(=O)c2C1	-140	-94	-43
N#Cc1c2c(c(-c3ccccc3)n3c1nc1ccccc13)CCC2	-38	43*	0
COc1cccc(NC(=O)c2nc3c(s2)CCNCC3)c1	18	8	18
COc1ccc(OCC(=O)Nc2cc(C)c(O)c(-c3nc4ccccc4o3)c2)cc1	15	-3	3
SMILES	USP30 inh	USP17 block	USP28 block
Cc1ccc(S(=O)(=O)NC2=NC(C)c3ccccc3N2)cc1 (stereo not drawn)	-10	-5	0
COc1ccc(CCn2c(-c3ccc(F)cc3)nc3c(c(=O)c4ccccc4n3C)c2=O)cc1OC	30	20	0
CCOC(=O)c1ccc(-n2c(CN3CCN(c4cc(C)ccc4C)CC3)nc3ccc([N+](=O)[O-])cc3c2=O)cc1	30*	12	12
COc1ccc(C)c2sc(N3CCN(C(=O)c4ccn(C)n4)CC3)nc12	-1	-17	-11
CCCN1CC(=O)N2C(CCc3ccccc3)c3[nH]c4ccccc4c3C[C@@H]2C1=O (stereo partly drawn)	-38	-1	-5
CC(C)(C)c1cc2n(n1)CCN(Cc1ccc(Cl)cc1)C2	10	1	11
Cc1ccc(NC(=O)c2ccccc2NC(=O)COc2cc(C)cc(C)c2)cc1	-34	0	-2
Cc1ccccc1-c1nnc(-c2ccc(C(=O)N(C)Cc3cccc(F)c3)cc2)o1	40*	23	20
O=C(NCc1ccco1)c1ccc2c(c1)N(Cc1cccc(F)c1)C(=O)c1ccccc1S2	-40	58*	6
Cc1ccc(Cn2cc(-c3noc(-c4ccco4)n3)nn2)cc1	-9	-1	6
O=C(NCc1ccccc1)c1ccc2c(c1)NC(=O)C1CCC(=O)N21 (stereo not drawn)	12	14	7
COc1ccccc1N1CCN(C(=O)c2nnn(-c3ccc(C)cc3)n2)CC1	11	-15	-1
Cc1cccc(NC(=O)C(C)NS(=O)(=O)c2cc(-c3noc(C4CC4)n3)ccc2C)c1 (stereo not drawn)	-20	-8	-4
CCOC(=O)N1CCN(S(=O)(=O)c2ccc(C(=O)Nc3ccc(S(N)(=O)=O)cc3)cc2)CC1	18	25	1
Cc1cc(C)n(CC2CCCN2Cc2nnc(C3CC3)n2C)n1 (stereo not drawn)	-41	-11	-15
CN1C[C@@H](NC(=O)c2ccc(F)cc2)C[C@H]1c1nc(-c2ccc(F)cc2)no1	-74	.	-7
Cc1cnc(C2COCCN2C(=O)CCc2c[nH]c3ccccc23)[nH]1 (stereo not drawn)	20	7	7
COc1ccccc1N(CC(O)CN(c1ccc(F)cc1)S(C)(=O)=O)S(=O)(=O)c1ccccc1 (stereo not drawn)	4	-3	-7
N#Cc1c(-c2cccs2)c2c([nH]c1=O)-c1ccccc1CC2	-493	-112	-113
CCCN1C(=O)C(C)(C)COc2ccc(NS(=O)(=O)c3cccc(F)c3)cc21	-24	-2	-9
c1cncc(CNc2nc(C3CC3)nc3c2CCC3)c1	-5	-1	4
O=C(CNC(=O)c1ccc2c(c1)OCO2)Nc1nc2ccccc2[nH]1	3	-1	-7
COc1ccc(Cl)cc1NC(=O)Cn1cnc(-c2nc(C)cs2)c1	5	-11	-12
Cc1ccc(Cl)cc1N1CCN(C(=O)[C@H]2[C@@H]3C[C@@H]4[C@H]2C(=O)O[C@@H]4C3)CC1	12	-2	16
CC(C)(C)CC(=O)N1CCC(N2CC(=O)N(CCc3ccccc3)C2)CC1	-26	-26	-5
SMILES	USP30 inh	USP17 block	USP28 block
COc1ccc(C)cc1NC(=O)c1nc(C2CCC2)oc1C	0	.	-4
O=C(C1CCC1)N1CCC(c2nc3c(nnn3Cc3c(Cl)cccc3Cl)c(=O)[nH]2)CC1	36*	10	19
COc1ccccc1N1CCN(C(=O)CCc2nc3ccc(C)cc3[nH]2)CC1	-16	-16	-14
Cc1ccc(CNC(=O)NC2CCN(c3ccccc3)C2=O)cc1 (stereo not drawn)	33*	8	9
CN(Cc1cc2ccccc2[nH]c1=O)C(=O)c1ccc(Cl)cc1	3	-2	6
CCCn1c(-c2ccc(OC)cc2)nc2ccccc21	.	-4	.
COc1ccc(C(=O)CSc2ccc3nnc(-c4cccc(F)c4)n3n2)cc1	-31	-13	-27
COc1ccc(-n2c(-c3ccccc3)cn3c(-c4ccccc4)c(-c4ccccc4)nc23)cc1	59*	55*	23
c1ccc(-n2nnnc2N2CCCC2c2ccc3c(c2)OCCCO3)cc1 (stereo not drawn)	0	-7	-4
CC1CCC(NC(=O)c2ccc3c(=O)n(CCc4ccccc4)c(=O)[nH]c3c2)CC1 (stereo not drawn)	11	0	-4
Cc1ccc(NC(=O)COc2ccc3oc4c(c3c2)CCCC4)cc1	38*	14	17
O=c1oc2ccccc2c2nn(-c3ccccn3)cc12	27	51*	0
O=S(=O)(Nc1cc(S(=O)(=O)N2CCCCC2)ccc1O)c1ccc2c(c1)OCCCO2	0	34*	11
Cc1ccc(OCc2nc(C#N)c(N3CCCCC3)o2)cc1	12	26	37*
CN1C(=O)COc2cc(-c3noc(C(=O)NC4CCCCCC4)n3)ccc21	56*	7	0
